CYP2C19 activ: increases human CYP2C19 enzyme activity; activation factor at 5 µM; recombinant CYP2C19, luciferin-H EGE luminescence; active compounds read high; 0 = fully inhibited enzyme, 1 = untreated enzyme; P33261; 96,000 tested, under 10 active;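 active = activation factor of at least 2 at 5 µM in the primary screen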;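 note: 0 = wells with 2.5 mM tranylcypromine and 1 = vehicle-only wells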
Target sequence (P33261 whole entry, looked up): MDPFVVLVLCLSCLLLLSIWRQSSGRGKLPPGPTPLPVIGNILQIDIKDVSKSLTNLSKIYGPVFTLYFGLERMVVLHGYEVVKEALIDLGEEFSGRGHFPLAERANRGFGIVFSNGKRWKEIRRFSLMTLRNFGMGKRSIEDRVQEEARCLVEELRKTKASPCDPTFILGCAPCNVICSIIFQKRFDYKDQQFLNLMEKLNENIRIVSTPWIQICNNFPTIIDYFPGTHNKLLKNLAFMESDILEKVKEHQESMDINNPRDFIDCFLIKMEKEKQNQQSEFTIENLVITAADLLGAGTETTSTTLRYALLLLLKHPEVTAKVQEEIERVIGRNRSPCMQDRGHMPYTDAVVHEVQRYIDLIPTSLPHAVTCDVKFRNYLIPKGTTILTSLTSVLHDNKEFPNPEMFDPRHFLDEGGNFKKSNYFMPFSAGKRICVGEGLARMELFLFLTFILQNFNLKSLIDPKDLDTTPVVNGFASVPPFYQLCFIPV
CYP2C9 inhib: inhibitors of human CYP2C9; P11712; 96,000 compounds, 20% hits; inhibition, % at 5 µM; CYP2C9 Supersomes, luciferin-H conversion, luminescence; AID 777;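 active = blocking of liver enzyme CYP2C9 beyond about 50% at 5 µM, limit read from the data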
CYP2C19 inhib: blocks human cytochrome P450 2C19. P33261. CYP2C19 Supersomes, luciferin-H EGE luminescence, 30 min. inhibition, % at 5 µM. 96,000 compounds, 21% hits. AID 778;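 active = CYP2C19 inhibition above a set limit at 5 µM in the primary screen, cut at about 50% in these data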;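 note: plate controls were negative control wells for no effect and 2.5 mM tranylcypromine positive control for full effect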
CYP2C9 activ: activators of human CYP2C9; P11712; recombinant CYP2C9, luciferin-H conversion, luminescence; active compounds read high; factor 1 = untreated enzyme, 0 = blocked; activation factor at 5 µM; 96,000 compounds, 1.4% hits;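 active = activation factor of 2 or more for CYP2C9 at a 5 µM dose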;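 note: 0 = sulfaphenazole-blocked wells and 1 = vehicle-only wells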
Cav32 inh: human Cav3.2 channel inhibition, primary screen | O95180 | AID 449739 | B-score at 10 µM | Cav3.2-expressing cells, Fluo-4 calcium fluorescence FDSS; active compounds read low | 100,000 compounds, 4% hits;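 active = single-dose well whose peak fluorescence ratio is a statistical outlier from its plate by either plate-standardised score or position-corrected B-score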
Numbers without * were called inactive; nt = not tested or not shown. Compounds with a hit are over-represented: about 27% of the library has one in this group of screens.

SMILES	CYP2C19 activ	CYP2C9 inhib	CYP2C19 inhib	CYP2C9 activ	Cav32 inh
CCn1c(=NC(=O)CSC(C)=O)sc2cc(F)ccc21	0.5	2	47	1	-11*
Cc1c(Cl)cccc1NC(=O)c1cc(C2CC2)on1	0.2	-20	84*	1.2	-1.6
CS(=O)(=O)N(CC(=O)N1CCN(Cc2ccc3c(c2)OCO3)CC1)Cc1ccc(Cl)cc1	0.5	62*	46	0.4	-1.4
COc1ccc(Cl)cc1NC(=O)Cn1cccc1	0.6	-178	36	2.8*	-0.47
Cc1ccc2nc(SCc3ccc([N+](=O)[O-])cc3)[nH]c2c1	nt	nt	nt	nt	-5.8*
O=C(CSc1ncnc2c1oc1ccccc12)Nc1cccc(F)c1	0.4	76*	60*	0.2	-1
NC(=O)c1ccsc1NC(=O)CSc1nc2ccccc2c(=O)n1CCCO	0.6	58*	44	0.4	0.59
CCn1c(SCC(=O)Nc2nnc(C)s2)nnc1-c1ccncc1	0.9	-1	10	1	0.63
Fc1ccc(Sc2cc(Cl)c(-c3ccccc3)nn2)cc1	0.5	57*	45	0.4	-1.6
Cc1ccc(C)c(N2CCN(C(=O)c3ccc4nc(-c5ccco5)c(-c5ccco5)nc4c3)CC2)c1	0.6	45	39	0.6	-2.1
Cc1ccc(NC(=O)CCC(=O)OCCCC(F)(F)C(F)(F)F)cc1	0.7	28	27	0.7	-1.7
CSC1=C(C#N)C(C)C2=C(CC(C)(C)CC2=O)N1 (stereo not drawn)	1	-8	1	1.1	2.6
O=C(NCc1ccccc1)C1=C[C@H](C2CC2)C[C@H](OCCCCO)O1	nt	nt	nt	nt	-0.26
COc1ccc(/C=C2\N=C(SC)N(C)C2=O)cc1	0.5	39	52*	0.6	-0.76
Cn1c(Cc2cccs2)nnc1SCc1nc2ccccc2[nH]1	0.4	3	59*	1	1.1
Cc1ccc(C)c(C(=O)c2c(C)nc3sccn23)c1	0.1	50	95*	0.5	-0.00078
COC(=O)COc1ccc(S(=O)(=O)Nc2ccc3c(c2)OCO3)cc1Cl	0	70*	98*	0.3	-0.17
COc1ccc([N+](=O)[O-])cc1NC(=O)CC(C)c1ccccc1 (stereo not drawn)	0.3	-48	72*	1.5	-3.4
O=C(N/N=C/c1cccc(F)c1)c1cc(-c2ccco2)nc2ccccc12	0.9	18	9	0.8	0.72
Cc1ccccc1NC(=S)NC(NC(=O)N(C)C)C(Cl)(Cl)Cl (stereo not drawn)	0.7	46	33	0.5	-0.0011
CCOc1cc(C(=S)N2CCCCC2)ccc1OS(=O)(=O)c1ccc(Br)cc1	0.4	69*	56*	0.3	-4.9*
COc1cc(NC(=O)CS(=O)(=O)c2ccccc2)cc(OC)c1OC	0.3	31	66*	0.7	0.091
Cc1ccc(N(C(=O)Cn2nnc(-c3cccs3)n2)C(C(=O)NC2CCCC2)c2ccncc2)cc1 (stereo not drawn)	0.5	54*	46	0.5	-0.25
C=CCSc1nnc(-c2cc(Br)ccc2N)c(=O)[nH]1	0.7	72*	32	0.3	nt
COc1cccc(-n2nnnc2SCC(=O)NCCc2ccccc2)c1	0.1	13	93*	0.9	-1.9
SMILES	CYP2C19 activ	CYP2C9 inhib	CYP2C19 inhib	CYP2C9 activ	Cav32 inh
CCOc1ccc(CNC(=S)N/N=C\c2ccc([N+](=O)[O-])cc2)cc1	0.7	30	31	0.7	-0.11
Cc1ccc(C)c(S(=O)(=O)NCc2ccc(C(=O)N3CCC(Cc4ccccc4)CC3)cc2)c1	0.7	-30	33	1.3	-3.9*
O=c1c2ccccc2c2ccccc2c(=O)n1Cc1cccnc1	0.6	20	37	0.8	0.21
CCNC(=S)NNC(=O)c1cc(C)on1	1.2	-13	-15	1.1	0.16
COC(=O)c1[nH]c2ccc(Cl)cc2c1NC(=O)CCN1CCN(C2CCCCC2)CC1	0.4	9	55*	0.9	1.8
COc1ccc(Cn2nc(C)cc2C)cc1OC	0.6	8	40	0.9	-0.023
COCCN(CCOC)S(=O)(=O)c1ccc(C(=O)Nc2nnc(C)o2)cc1	1.2	-12	-18	1.1	-0.032
CC1(C)CC(=O)c2sc(NC(=O)c3cccs3)nc2C1	nt	nt	nt	nt	-0.74
Cc1nc2ccc3[nH]snc3c2n1	1	16	1	0.8	-0.0021
COc1ccc(-c2cc(C(=O)N3CCN(c4ccccn4)CC3)c3ccccc3n2)cc1	0.4	77*	59*	0.2	0.17
CCCc1cc(=O)[nH]c(SCc2cccc(C)c2)n1	0.8	44	21	0.6	-0.39
COc1cc2c(cc1OC)C(C)=NCC2	nt	nt	nt	nt	0.33
O=C(CSc1nccn1-c1ccc(F)cc1)Nc1ccc2c(c1)OCO2	0.5	32	52*	0.7	-1.1
Cc1cc(NC(=O)CCC(=O)N(Cc2cccs2)C(C(=O)NC2CCCC2)c2ccccc2)no1 (stereo not drawn)	nt	nt	nt	nt	-8.7*
CC(C)c1nc(N2CCN(C(=O)c3ccco3)CC2)c2c3c(sc2n1)CCCC3	0.6	58*	38	0.4	-2.3
CCCNc1c(N)n(-c2ccccc2)c(=O)[nH]c1=O	1.1	-9	-6	1.1	-0.63
CCOC(=O)c1[nH]c(C)c(C(=O)c2ccc(C)cc2)c1C	0.4	35	63*	0.7	-1.5
CC(=O)OCCOc1nc(N(C)C)nc(N(C)C)n1	0.9	-12	5	1.1	0.47
Clc1ccc(-c2nn3c(-c4ccccn4)nnc3s2)c(Cl)c1	0.7	29	35	0.7	nt
Cn1nnnc1SCSc1nnnn1C	1	23	-5	0.8	0.29
CN1CCN(C(=O)CSc2nc(-c3cccs3)ccc2C#N)CC1	0.9	37	12	0.6	0.56
CN1C(=O)C2(Nc3ccccc3-c3nc4ccccc4n32)c2ccccc21 (stereo not drawn)	0.3	64*	71*	0.4	-0.44
Cc1cccc(-c2nc(CS(=O)CC(=O)NCCCSC3CCCCC3)c(C)o2)c1 (stereo not drawn)	0.7	44	32	0.6	-7.1*
CCOC(=O)C1=C(C)N(C2CCCCC2)C(=O)C1	0.1	41	94*	0.6	2.2
CCn1c(=O)cc(SCC(=O)Nc2ccc(Cl)cc2)c2ccccc21	1.1	-12	-15	1.1	-0.018
O=C(CC1NCCNC1=O)Nc1ccc2c(c1)OCO2 (stereo not drawn)	0.9	22	6	0.8	0.91

Compound activity: PubChem, several laboratories
